Assay results published in article PMC9911399, “Two distinct binding modes provide the RNA-binding protein RbFox with extraordinary sequence specificity”.
Changes are numbered by the printed parent chain; changes in the protein carry UniProt numbers. Over roughly 16,000 sequences, “ka relative to ugcaugu” has its median near 0.0091; the highest 2% begin near 0.032. The list comes from a sample in which the highest values are over-represented; it also holds similar and randomly drawn sequences.

T1: RBFOX1 RRM (Homo sapiens, UniProt Q9NWB1 109-208)
T1 sequence: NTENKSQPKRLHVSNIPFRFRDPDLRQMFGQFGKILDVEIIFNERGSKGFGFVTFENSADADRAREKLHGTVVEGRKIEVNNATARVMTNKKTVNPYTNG

B1: CCGCACU (DNA:RNA)
RNA: GGGAGACCGGAAUUCAGAUUGUCCCCGCACUUUAAAUCCCGUCGUAGCCACCA
DNA 1: CAATCTGAATTCCGGTCTCCC
DNA 2: TGGTGGCTACGACGGGATT
B2: CGCCCCU (DNA:RNA)
RNA: B1 RNA with C26G, G27C, A29C
DNA 1: CAATCTGAATTCCGGTCTCCC
DNA 2: TGGTGGCTACGACGGGATT
B3: UUCUAAG (DNA:RNA)
RNA: B1 RNA with C25U, C26U, G27C, C28U, C30A, U31G
DNA 1: CAATCTGAATTCCGGTCTCCC
DNA 2: TGGTGGCTACGACGGGATT
B4: GGUGUGG (DNA:RNA)
RNA: GGGAGACCGGAAUUCAGAUUGUCCGGUGUGGUUAAAUCCCGUCGUAGCCACCA
DNA 1: CAATCTGAATTCCGGTCTCCC
DNA 2: TGGTGGCTACGACGGGATT
B5: AUUAACU (DNA:RNA)
RNA: B1 RNA with C25A, C26U, G27U, C28A
DNA 1: CAATCTGAATTCCGGTCTCCC
DNA 2: TGGTGGCTACGACGGGATT
B6: GUUCCAG (DNA:RNA)
RNA: B4 RNA with G26U, G28C, U29C, G30A
DNA 1: CAATCTGAATTCCGGTCTCCC
DNA 2: TGGTGGCTACGACGGGATT
B7: UAUCCAA (DNA:RNA)
RNA: B1 RNA with C25U, C26A, G27U, A29C, C30A, U31A
DNA 1: CAATCTGAATTCCGGTCTCCC
DNA 2: TGGTGGCTACGACGGGATT
B8: CCACCGU (DNA:RNA)
RNA: B1 RNA with G27A, A29C, C30G
DNA 1: CAATCTGAATTCCGGTCTCCC
DNA 2: TGGTGGCTACGACGGGATT
B9: GUAAUAU (DNA:RNA)
RNA: B4 RNA with G26U, U27A, G28A, G30A, G31U
DNA 1: CAATCTGAATTCCGGTCTCCC
DNA 2: TGGTGGCTACGACGGGATT
B10: UGCGUUG (DNA:RNA)
RNA: B4 RNA with G25U, U27C, G30U
DNA 1: CAATCTGAATTCCGGTCTCCC
DNA 2: TGGTGGCTACGACGGGATT
B11: CGUUGCG (DNA:RNA)
RNA: B4 RNA with G25C, G28U, U29G, G30C
DNA 1: CAATCTGAATTCCGGTCTCCC
DNA 2: TGGTGGCTACGACGGGATT
B12: UGUUGCG (DNA:RNA)
RNA: B4 RNA with G25U, G28U, U29G, G30C
DNA 1: CAATCTGAATTCCGGTCTCCC
DNA 2: TGGTGGCTACGACGGGATT
B13: AAUGGAA (DNA:RNA)
RNA: B4 RNA with G25A, G26A, U29G, G30A, G31A
DNA 1: CAATCTGAATTCCGGTCTCCC
DNA 2: TGGTGGCTACGACGGGATT
B14: UGGCCCG (DNA:RNA)
RNA: B1 RNA with C25U, C26G, A29C, U31G
DNA 1: CAATCTGAATTCCGGTCTCCC
DNA 2: TGGTGGCTACGACGGGATT
B15: UGCUCCC (DNA:RNA)
RNA: B1 RNA with C25U, C26G, G27C, C28U, A29C, U31C
DNA 1: CAATCTGAATTCCGGTCTCCC
DNA 2: TGGTGGCTACGACGGGATT
B16: CGUGCUC (DNA:RNA)
RNA: B4 RNA with G25C, U29C, G30U, G31C
DNA 1: CAATCTGAATTCCGGTCTCCC
DNA 2: TGGTGGCTACGACGGGATT
B17: GUGCUCU (DNA:RNA)
RNA: B1 RNA with C25G, C26U, A29U
DNA 1: CAATCTGAATTCCGGTCTCCC
DNA 2: TGGTGGCTACGACGGGATT
B18: GUGCUCG (DNA:RNA)
RNA: B1 RNA with C25G, C26U, A29U, U31G
DNA 1: CAATCTGAATTCCGGTCTCCC
DNA 2: TGGTGGCTACGACGGGATT
B19: UGGCUCC (DNA:RNA)
RNA: B1 RNA with C25U, C26G, A29U, U31C
DNA 1: CAATCTGAATTCCGGTCTCCC
DNA 2: TGGTGGCTACGACGGGATT
B20: UGCUCCG (DNA:RNA)
RNA: B4 RNA with G25U, U27C, G28U, U29C, G30C
DNA 1: CAATCTGAATTCCGGTCTCCC
DNA 2: TGGTGGCTACGACGGGATT
B21: GUGCUCC (DNA:RNA)
RNA: B1 RNA with C25G, C26U, A29U, U31C
DNA 1: CAATCTGAATTCCGGTCTCCC
DNA 2: TGGTGGCTACGACGGGATT
B22: UGGCUCG (DNA:RNA)
RNA: B1 RNA with C25U, C26G, A29U, U31G
DNA 1: CAATCTGAATTCCGGTCTCCC
DNA 2: TGGTGGCTACGACGGGATT
B23: CGCUACC (DNA:RNA)
RNA: B1 RNA with C26G, G27C, C28U, U31C
DNA 1: CAATCTGAATTCCGGTCTCCC
DNA 2: TGGTGGCTACGACGGGATT
B24: AGAGCCU (DNA:RNA)
RNA: B1 RNA with C25A, C26G, G27A, C28G, A29C
DNA 1: CAATCTGAATTCCGGTCTCCC
DNA 2: TGGTGGCTACGACGGGATT
B25: UAUGCGC (DNA:RNA)
RNA: B4 RNA with G25U, G26A, U29C, G31C
DNA 1: CAATCTGAATTCCGGTCTCCC
DNA 2: TGGTGGCTACGACGGGATT
B26: CUUCGUU (DNA:RNA)
RNA: B1 RNA with C26U, G27U, A29G, C30U
DNA 1: CAATCTGAATTCCGGTCTCCC
DNA 2: TGGTGGCTACGACGGGATT
B27: UCCGGCC (DNA:RNA)
RNA: B1 RNA with C25U, G27C, C28G, A29G, U31C
DNA 1: CAATCTGAATTCCGGTCTCCC
DNA 2: TGGTGGCTACGACGGGATT
B28: UUACUUG (DNA:RNA)
RNA: B4 RNA with G25U, G26U, U27A, G28C, G30U
DNA 1: CAATCTGAATTCCGGTCTCCC
DNA 2: TGGTGGCTACGACGGGATT
B29: GAGUGAG (DNA:RNA)
RNA: B4 RNA with G26A, U27G, G28U, U29G, G30A
DNA 1: CAATCTGAATTCCGGTCTCCC
DNA 2: TGGTGGCTACGACGGGATT
B30: CAGGUUU (DNA:RNA)
RNA: B1 RNA with C26A, C28G, A29U, C30U
DNA 1: CAATCTGAATTCCGGTCTCCC
DNA 2: TGGTGGCTACGACGGGATT
B31: CGCCAGG (DNA:RNA)
RNA: B1 RNA with C26G, G27C, C30G, U31G
DNA 1: CAATCTGAATTCCGGTCTCCC
DNA 2: TGGTGGCTACGACGGGATT

What follows are binders tested against T1, RBFOX1 RRM (assay: EMSA; HiTS-Eq, 1 nM pool, 10 min; buffer printed only for the single-RNA assays: 10 mM Tris pH 7.5, 150 mM NaCl, 3.4 mM EDTA, 0.001% NP-40, 30 C). Conditions: tags: His6 N-terminal (pET28a); label: 5' 32P.
Method in brief: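 A pool of RNA with 7 randomized nucleotides, 5′-radiolabelled and with DNA-annealed flanks, was equilibrated at 1 nM for 10 min in 50 µL with purified RbFox RRM, wild type or mutant, across increasing protein concentrations. Free RNA was separated by 8% native PAGE, excised, reverse-transcribed, barcoded by PCR and sequenced. Relative association constants were obtained from read-count changes of each RNA species versus the control reaction and normalised to the cognate motif.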

Binder	binding signal
B1	0.00621 KA relative to UGCAUGU
B2	0.00718 KA relative to UGCAUGU
B3	0.00998 KA relative to UGCAUGU
B4	0.0188 KA relative to UGCAUGU
B5	0.00102 KA relative to UGCAUGU
B6	0.0134 KA relative to UGCAUGU
B7	0.00131 KA relative to UGCAUGU
B8	0.0012 KA relative to UGCAUGU
B9	0.00279 KA relative to UGCAUGU
B10	0.0296 KA relative to UGCAUGU
B11	0.0173 KA relative to UGCAUGU
B12	0.0326 KA relative to UGCAUGU
B13	0.00264 KA relative to UGCAUGU
B14	0.0217 KA relative to UGCAUGU
B15	0.00242 KA relative to UGCAUGU
B16	0.0133 KA relative to UGCAUGU

Binder	binding signal
B17	0.0226 KA relative to UGCAUGU
B18	0.0432 KA relative to UGCAUGU
B19	0.00985 KA relative to UGCAUGU
B20	0.0132 KA relative to UGCAUGU
B21	0.0357 KA relative to UGCAUGU
B22	0.0396 KA relative to UGCAUGU
B23	0.00834 KA relative to UGCAUGU
B24	0.00804 KA relative to UGCAUGU
B25	0.0181 KA relative to UGCAUGU
B26	0.0135 KA relative to UGCAUGU
B27	0.00966 KA relative to UGCAUGU
B28	0.0182 KA relative to UGCAUGU
B29	0.0102 KA relative to UGCAUGU
B30	0.0116 KA relative to UGCAUGU
B31	0.0105 KA relative to UGCAUGU
